A number with no mark means an inactive call.
tested on: Vero E6 infected with SARS-CoV-2; assay: inhibition of SARS-CoV-2 cytopathic effect; higher = more antiviral protection, active = above 15; settings: 1 nM; 48 h

Structure (SMILES) | inhibition of SARS-CoV-2 cytopathic effect [%]
CC[C@@](C)(Nc1ccnc(-c2c[nH]c3ncccc23)n1)C(=O)NCC(F)(F)F [decernotinib] | -1.03
CNC(=N)NC(=O)Nc1c(C)cccc1C [lidamidine] | 0.93
CCCC[P+](CCCC)(CCCC)Cc1ccc(NC(=O)[C@H](Cc2ccc3ccccc3c2)N/C(=N/C2CCCCC2)NC2CCCCC2)cc1 | -1.29
Cc1cc(CN)cc(C)c1NC(=O)c1ccc(-c2cc(Cl)ccc2Cl)o1 | -1.09
N#C/C(=C1/SCC(c2ccccc2Cl)S1)n1ccnc1 (configuration not stated) [lanoconazole] | 0.51
CCOCc1nc2c(N)nc3ccccc3c2n1CC(C)(C)O [resiquimod] | 2.06
CCCCc1nc(Cl)c(C(=O)O)n1Cc1ccc(-c2ccccc2-c2nn[nH]n2)cc1 [carboxylosartan] | 1.07
CN1CCN(C(=O)c2cc3cc(Cl)ccc3[nH]2)CC1 | -0.68
Nc1nccc(/C=C/c2ccccc2)n1 | 3.44
C[C@]12CC[C@@H]3c4ccc(OS(=O)(=O)O)cc4CC[C@H]3[C@@H]1CCC2=O [estropipate] | -1.99
CC(=O)[O-].CC(=O)[O-].N.NC1CCCCC1.[Cl-].[Cl-].[Pt+4] [satraplatin] | 3.89
c1ccc(CCNc2nc(-c3ccccc3)cs2)cc1 [fanetizole] | -2.03
Nc1nc(N)c2nc(-c3cccc(O)c3)cnc2n1 | -0.93
CN1CCCCC1Cn1cc(C(=O)c2cc([N+](=O)[O-])ccc2I)c2ccccc21 (configuration not stated) | -0.48
CC(O)(P(=O)(O)O)P(=O)(O)O [etidronic-acid] | 0.67
Cc1cc2cc3c(C)cc(=O)oc3c(C)c2o1 [trioxsalen] | 1.96
Cc1cc(Cn2nnc3c(-c4ccco4)nc(N)nc32)ccc1N [vipadenant] | 3.17
CC(=O)SC[C@@H](C)C(=O)N1CCC[C@H]1C(=O)N[C@@H](Cc1ccccc1)C(=O)O [alacepril] | -1.69
C[C@@H]1CC[C@@]2(OC1)O[C@H]1C[C@H]3[C@@H]4CC=C5C[C@@H](O)CC[C@]5(C)[C@H]4CC[C@]3(C)[C@H]1[C@@H]2C [diosgenin] | -0.61
Cc1c(Cc2ccc3ccccc3n2)c2cc(F)ccc2n1CC(=O)O | 1.64
Nc1ccc2ncnc(NCCc3ccc(Oc4ccccc4)cc3)c2c1 | -1.24
CC(C)C(=O)Nc1ncc(-c2cc(C(F)F)nn2-c2c(Cl)cccc2Cl)s1 | 0.32
CC1=CC(=O)c2ccccc2C1=O [menadione] | 1
O=[N+]([O-])c1c(Nc2cc(F)cc(Cl)c2)ccc2nonc12 | 1.7
Cc1ccc2cc(-c3c(C)ccc(C(=O)c4c(-c5ccccc5)n(C)n(-c5ccccc5)c4=O)c3N)ccc2n1 | -0.74
CCCCS(=O)(=O)N[C@@H](Cc1ccc(OCCCCC2CCNCC2)cc1)C(=O)O [tirofiban] | 1.63
CCCCCNCC(N)=O [milacemide] | 1.56

same assay, conditions: 8.33 nM; 48 h

Structure (SMILES) | inhibition of SARS-CoV-2 cytopathic effect [%]
NC(=O)c1ncn([C@@H]2O[C@H](CO)[C@@H](O)[C@H]2O)c1N [acadesine] | 2.34
NCc1cc(O)no1 [muscimol] | 0.05
CCCn1c(=O)c2nc(C34CC5CC(CC3C5)C4)[nH]c2n(CCC)c1=O | -0.55
CCCCNNC(=O)c1ccc(Br)cc1 | 1.2
CC(=O)C1=C(O)[C@@H]2[C@H]3c4c[nH]c5cccc(c45)C[C@H]3C(C)(C)N2C1=O [cyclopiazonic-acid] | 0.86
C=CCN1CC[C@]23c4c5ccc(O)c4O[C@H]2/C(=N/NC(=O)c2ccccc2)CC[C@@]3(O)[C@H]1C5 [naloxone-benzoylhydrazone] | 0.97
CC(C)(C)C(=O)/C(=N/c1ccc(Cl)cc1)NNc1ccc(Cl)cc1 | -0.69
O=C(Nc1ncc(SCCN2CCCC2)s1)[C@]1(c2ccc(S(=O)(=O)C3CC3)cc2)C[C@H]1C1CCCCC1 | -0.96
CC(C)(C)NCC(O)c1cc(O)cc(O)c1 (configuration not stated) | -0.61
C#C[C@]1(O)CC[C@H]2[C@@H]3CCc4cc(O)ccc4[C@H]3CC[C@@]21C | 0.51
CCn1cc(C(=O)O)c(=O)c2cnc(N3CCCC3)nc21 [piromidic-acid] | 1.01
C=CC(=O)Nc1cccc(Nc2nc(Nc3ccc(N4CCN(C(C)=O)CC4)cc3OC)ncc2C(F)(F)F)c1 [rociletinib] | -1.67
CCOc1nc2cccc(C(=O)OCc3oc(=O)oc3C)c2n1Cc1ccc(-c2ccccc2-c2noc(=O)[nH]2)cc1 [azilsartan-medoxomil] | 1.14
CC[C@@](C)(Nc1ccnc(-c2c[nH]c3ncccc23)n1)C(=O)NCC(F)(F)F [decernotinib] | 0.41
CNC(=N)NC(=O)Nc1c(C)cccc1C [lidamidine] | 2.74
CCCC[P+](CCCC)(CCCC)Cc1ccc(NC(=O)[C@H](Cc2ccc3ccccc3c2)N/C(=N/C2CCCCC2)NC2CCCCC2)cc1 | -0.27
Cc1cc(CN)cc(C)c1NC(=O)c1ccc(-c2cc(Cl)ccc2Cl)o1 | 1.98
N#C/C(=C1/SCC(c2ccccc2Cl)S1)n1ccnc1 (configuration not stated) [lanoconazole] | 2.17
CCOCc1nc2c(N)nc3ccccc3c2n1CC(C)(C)O [resiquimod] | 3.82
CCCCc1nc(Cl)c(C(=O)O)n1Cc1ccc(-c2ccccc2-c2nn[nH]n2)cc1 [carboxylosartan] | 1.82

Structure (SMILES) | inhibition of SARS-CoV-2 cytopathic effect [%]
CN1CCN(C(=O)c2cc3cc(Cl)ccc3[nH]2)CC1 | 0.59
Nc1nccc(/C=C/c2ccccc2)n1 | 3.79
C[C@]12CC[C@@H]3c4ccc(OS(=O)(=O)O)cc4CC[C@H]3[C@@H]1CCC2=O [estropipate] | 1.92
CC(=O)[O-].CC(=O)[O-].N.NC1CCCCC1.[Cl-].[Cl-].[Pt+4] [satraplatin] | -0.13
c1ccc(CCNc2nc(-c3ccccc3)cs2)cc1 [fanetizole] | 1.7
Nc1nc(N)c2nc(-c3cccc(O)c3)cnc2n1 | -0.26
CN1CCCCC1Cn1cc(C(=O)c2cc([N+](=O)[O-])ccc2I)c2ccccc21 (configuration not stated) | 0.44
CC(O)(P(=O)(O)O)P(=O)(O)O [etidronic-acid] | -1.84
Cc1cc2cc3c(C)cc(=O)oc3c(C)c2o1 [trioxsalen] | 2.74
Cc1cc(Cn2nnc3c(-c4ccco4)nc(N)nc32)ccc1N [vipadenant] | 2.89
CC(=O)SC[C@@H](C)C(=O)N1CCC[C@H]1C(=O)N[C@@H](Cc1ccccc1)C(=O)O [alacepril] | 0.59
C[C@@H]1CC[C@@]2(OC1)O[C@H]1C[C@H]3[C@@H]4CC=C5C[C@@H](O)CC[C@]5(C)[C@H]4CC[C@]3(C)[C@H]1[C@@H]2C [diosgenin] | -0.09
Cc1c(Cc2ccc3ccccc3n2)c2cc(F)ccc2n1CC(=O)O | -0.1
Nc1ccc2ncnc(NCCc3ccc(Oc4ccccc4)cc3)c2c1 | 1.54
CC(C)C(=O)Nc1ncc(-c2cc(C(F)F)nn2-c2c(Cl)cccc2Cl)s1 | 2.58
CC1=CC(=O)c2ccccc2C1=O [menadione] | 1.27
O=[N+]([O-])c1c(Nc2cc(F)cc(Cl)c2)ccc2nonc12 | 2.32
Cc1ccc2cc(-c3c(C)ccc(C(=O)c4c(-c5ccccc5)n(C)n(-c5ccccc5)c4=O)c3N)ccc2n1 | -0.19
CCCCS(=O)(=O)N[C@@H](Cc1ccc(OCCCCC2CCNCC2)cc1)C(=O)O [tirofiban] | 1.13
CCCCCNCC(N)=O [milacemide] | -1.78

— the supplement of paper PMC13380429
